The values below come from PubChem BioAssay (NCI).

What all share (assay): NCI-60 one-dose screen, 48 h (100 = growth as untreated, 0 = no growth, -100 = all killed)
Common to all, as to conditions: 10 µM unless noted

The test system of assay [1] is DU-145 prostate.
In assay [2] the test system is K-562 leukemia.
Assay [3] has as its system MALME-3M melanoma.
Assay [4] relates to MDA-MB-231 breast.
Assay [5] concerns RXF 393 renal.
Assay [6] deals with SF-268 CNS.
Assay [7] deals with SF-295 CNS.
The test system of assay [8] is SF-539 CNS.
For assay [9], the system named is UACC-257 melanoma.
The test system of assay [10] is M14 melanoma.

Compounds without any hit were thinned out: in the full panel of roughly 83,000, 20% have a hit.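 Results are percent growth after 48 hours of single-concentration exposure. 100 means growth as in untreated cells, lower positive values show inhibition; negative values down to -100 show cell death.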 Unmarked numbers belong to inactive results. Active and inactive are the calls of the source. The calls were made as follows: active = growth percent below 10; inactive = the rest.

With `COc1ccc(C(=O)/C=C/c2cc3ccccc3n3nnnc23)cc1`, the growth in [1] is 115%; in assay [2], 91.8%; in assay [3] it was 108%; in assay [4], 106%; in assay [5] it was 106%; in assay [6], 108%. Also, the growth is 102% in [7], 107% in [8], 114% in assay [9] and 110% in [10].
`O=S(=O)(NCCCNc1nccc(-c2c(-c3cccc(O)c3)nc3occn23)n1)c1ccc(Cl)cc1`: the growth in [1] was 95.4%; in assay [2], 55.6%; in [3] it was 10.7%; in [4], 61.8%; in [5], 77.9%; in assay [6], 87.4%. For the same compound, the growth in assay [7] is 116%; in assay [8], 108%; in [9], 12.7%; in assay [10], 24.3%.
For the compound `CN(C)CC(O)c1ccc(/C=C/c2ccc(Cl)cc2)cc1` (stereo not given), the growth in assay [1] is -88.8% (active); in assay [2] it was -47.6% (active); in assay [3] it was 21.9%; in [4] it was -82.3% (active); in assay [5], 8.01% (active); in [6], -52.4% (active). Further, the growth in assay [7] was -48.2% (active); in assay [8], -67.6% (active); in [9] it was -81.2% (active); in assay [10], -34.8% (active).
`O=C(Nc1cccc(C(=O)N2CCc3ccc(Cl)cc32)c1)c1ccco1`: the growth in assay [1] is 67.8%; in assay [2], 13.9%; in assay [3], 40.9%; in [4], 44.9%; in [5], 39.9%; in [6], 55.9%. The growth in assay [7] was 30.8%; in [8], 26.8%; in assay [9], 52.2%; in assay [10], 18.2%.
With `COc1cc(C=O)ccc1OC1OC(COC(C)=O)C(OC(C)=O)C(OC(C)=O)C1OC(C)=O` (stereo not given), the growth in [1] was 107%; in assay [2], 116%; in assay [3] it was 102%; in assay [4], 101%; in assay [5], 103%; in [6], 99.2%. Also, the growth is 102% in assay [7], 96.7% in assay [8], 101% in assay [9] and 96.6% in [10].
Regarding `O=C(CCN1CCCC1)Nc1ccc2c(NCCc3ccccc3)c3ccccc3nc2c1`, the growth was -23.3% (active) in assay [1]; -17.1% (active) in assay [2]; -92.6% (active) in assay [3]; -32.5% (active) in assay [4]; -47.9% (active) in assay [5]; -55% (active) in assay [6]. Further, the growth was -2.88% (active) in [7], -67.2% (active) in assay [8], -8.54% (active) in assay [9] and -61.8% (active) in assay [10].
`CCCCNC(=O)Oc1ccc(/C(=C(\C)c2ccccc2)c2ccc(OCCN3CCCCC3)cc2)cc1`: the growth in assay [1] was 82.3%; in [2] it was 5.45% (active); in [3] it was 44.6%; in assay [4] it was 73%; in assay [5], 53.2%; in [6] it was 67.7%. The growth in assay [7] was 42.6%; in [8], 31%; in assay [9], -24.1% (active); in assay [10] it was -15.6% (active).
Consider `NC(=NCCCOc1ccc(F)cc1)Nc1ccc(I)cc1`, for which the growth in assay [1] is 63.1%; in [2] it was 27.3%; in assay [3] it was 74.6%; in assay [4] it was 51.9%; in assay [5], 94%; in assay [6], 67.7%. Moreover, the growth in [7] was 80.8%; in assay [8], 78.8%; in assay [9], 55.8%; in assay [10], 59.6%.
Consider `C#CCNC(=O)[C@H](Cc1ccccc1)NC(=O)[C@]12CC[C@@H](C(=C)C)[C@@H]1[C@H]1CC[C@@H]3[C@@]4(C)CCC(=O)C(C)(C)[C@@H]4CC[C@@]3(C)[C@]1(C)CC2`, for which the growth in assay [1] was 91.6%; in [2], 31.8%; in [3] it was 88.8%; in assay [4], 79.1%; in assay [5] it was 82.9%; in assay [6], 74.3%. The growth in [7] was 73.4%; in [8], 99.9%; in assay [9], 59.4%; in assay [10], 81.7%.
Regarding `CC1=C(C(=O)/C=C/c2ccc(N(C)C)cc2)C(c2ccccc2)NC(=S)N1` (stereo not given), the growth was 107% in assay [1]; 92.1% in assay [2]; 108% in [3]; 100% in assay [4]; 107% in [5]; 97.8% in [6]. For the same compound, the growth in assay [7] is 110%; in [8] it was 97.1%; in [9], 99.7%; in assay [10] it was 101%.
In the case of `COc1ccc(/C=C2\Oc3cc(OCCCN4CCCCC4)ccc3C2=O)cc1OC`, the growth in assay [1] is 95.9%; in assay [2], -22.8% (active); in [3] it was 104%; in assay [4] it was 78.6%; in [5], 74.4%; in assay [6], 86.5%. For the same compound, the growth in assay [7] was 102%; in assay [8] it was 91.5%; in [9], 102%; in [10], 98.7%.
On to `CC(=O)c1cc2c(N)c(C(=O)Nc3cccc4ccncc34)sc2nc1C`, for which the growth is 109% in assay [1]; 82.2% in [2]; 101% in assay [3]; 93% in [4]; 104% in assay [5]; 98.5% in assay [6]. The growth in [7] is 85%; in assay [8] it was 94.1%; in assay [9] it was 96.2%; in [10] it was 75.8%.
For the compound `Cc1nc(N)nc(N[C@@H](C)c2nc3cccc(NCc4ccc(C(=O)NO)cc4)c3c(=O)n2-c2ccccc2)n1`, the growth is 86.9% in assay [1]; 47.8% in assay [2]; 37.7% in [3]; 81% in assay [4]; 65% in assay [5]; 87.1% in assay [6]. For the same compound, the growth in assay [7] was 104%; in assay [8], 75.9%; in assay [9] it was 58.3%; in [10], 73.7%.
With `O=C(NCCNc1nccc(-c2c(-c3cccc(F)c3)nc3sccn23)n1)c1ccc(Cl)cc1`, the growth in assay [1] was 71%; in assay [2] it was 54.4%; in assay [3], 34.9%; in assay [4] it was 65.5%; in assay [5], 72.9%; in assay [6], 67.9%. The growth in [7] is 73.8%; in assay [8] it was 90%; in [9], 76%; in [10], 38.8%.
With `CC(=O)N1N=C(c2ccc(-n3ccc(C(F)(F)F)n3)c(F)c2)CC1c1ccc[nH]1` (stereo not given), the growth is 109% in assay [1]; 91.9% in assay [2]; 102% in [3]; 105% in assay [4]; 116% in assay [5]; 104% in assay [6]. Besides, the growth in [7] is 98.8%; in assay [8], 102%; in [9], 96.4%; in assay [10], 102%.
With `Cc1cnc(C(=O)Nc2nc3ccc(S(=O)(=O)Nc4ccc(C5(C(F)(F)F)CC5)cc4)cc3[nH]2)cn1`, the growth in assay [1] is 1.12% (active); in assay [2], 10%; in assay [3] it was 32.2%; in assay [4], 47.2%; in assay [5], -17.4% (active); in assay [6] it was 47%. Further, the growth in [7] is 20.6%; in [8] it was -1.85% (active); in [9], 57.7%; in assay [10] it was 6.68% (active).
As for `CCOC(=O)Oc1c(OC)cc(C(=O)c2ccc(OC)c(O)c2OC)cc1OC`, the growth in assay [1] was 13.8%; in assay [2], 10.8%; in assay [3], 49.1%; in [4], 30.8%; in [5] it was -10.1% (active); in assay [6], 48.7%. Besides, the growth in [7] was 22.6%; in assay [8], -15.7% (active); in assay [9], 47.3%; in assay [10], -9.21% (active).
In the case of `CC1(C)CC[C@]2(C(=O)O)CC[C@]3(C)C(=CC[C@@H]4[C@@]5(C)Cc6c([nH]c7ccccc67)C(C)(C)[C@@H]5CC[C@]43C)[C@@H]2C1`, the growth in assay [1] was 49.5%; in [2], 28.8%; in assay [3] it was 115%; in [4], 65.5%; in assay [5] it was 67.2%; in assay [6] it was 54%. Also, the growth in assay [7] was 36.7%; in [8] it was 36.2%; in [9], 88.5%; in assay [10], 76.4%.
On to `O=C(Nc1ccc(Cl)cc1)c1cc(NCc2cc(O)ccc2O)ccc1O`, for which the growth in [1] is 100%; in assay [2] it was 41.9%; in [3], 80.2%; in assay [4] it was 69.1%; in assay [5] it was 67.1%; in [6], 77.2%. In addition, the growth in assay [7] was 116%; in [8] it was 43.5%; in [9], 77.3%; in [10], 102%.
`Cc1ccc(-n2c3c(c(-c4ccccc4)c2-c2ccccc2)C2=NCCN2C=N3)cc1`: the growth in assay [1] is 95%; in assay [2] it was 64.2%; in assay [3], 97.9%; in assay [4] it was 80.5%; in assay [5], 101%; in assay [6] it was 96.2%. Moreover, the growth in assay [7] was 99.2%; in [8] it was 95.4%; in [9] it was 104%; in assay [10], 95.7%.
In the case of `COc1cc2nc(-c3ccc(Cl)cc3)cc(OCCCN3CCOCC3)c2cc1OC`, the growth in assay [1] is 43.8%; in assay [2] it was 10.3%; in assay [3], 64.9%; in [4] it was 27.2%; in assay [5], 28.7%; in assay [6], 63.2%. Also, the growth in assay [7] is -39% (active); in assay [8], 64.1%; in [9], 1.42% (active); in assay [10], -37.9% (active).
In the case of `CCOC(=O)C1=C(C)NC(SCc2cc(=O)oc3ccc(F)cc23)=N[C@@H]1c1cccc2ccccc12`, the growth in assay [1] was 98.5%; in assay [2] it was 79.7%; in assay [3], 112%; in assay [4] it was 77.7%; in [5], 117%; in assay [6] it was 94.3%. The growth in assay [7] is 97.9%; in assay [8], 114%; in assay [9], 109%; in assay [10] it was 102%.
Take `CCN(CC)c1ccc(/C=N/NC(=O)CSc2nc3ccccc3c(=O)n2CCc2ccc(S(N)(=O)=O)cc2)c(O)c1`: the growth in [1] is 31%; in [2], 7.07% (active); in assay [3], 44.3%; in [4] it was 26%; in assay [5], 44.1%; in assay [6], 32.5%. The growth in assay [7] was 38.6%; in [8], 22.7%; in assay [9], 16.7%; in [10] it was 31.1%.
For the compound `C=C1C(=O)O[C@H]2[C@H]1CC/C(COC(=O)NCC(C)c1ccc(CC(C)C)cc1)=C\CC[C@@]1(C)O[C@@H]21` (stereo not given in full), the growth was 16.4% in assay [1]; -18.2% (active) in assay [2]; -62.7% (active) in assay [3]; -62.8% (active) in [4]; -73.7% (active) in assay [5]; -17.1% (active) in [6]. The growth in assay [7] was 83.4%; in assay [8] it was -77% (active); in assay [9] it was 56.1%; in assay [10], -29.8% (active).
Turning to `CNC(=O)c1cncc(Cn2nc(C)c(NC(=O)c3ccc(COc4ccc(C(F)(F)F)cc4C)cc3)c2C)c1`, the growth in assay [1] was 67%; in assay [2], 37%; in assay [3], 73.8%; in assay [4] it was 78.2%; in assay [5], 83.7%; in assay [6] it was 70.8%. In addition, the growth in [7] was 40.4%; in assay [8], 80.7%; in [9], 18.4%; in assay [10], 73.3%.
In the case of `CN[C@@H](C)C(=O)N[C@H]1CCS[C@H]2CC(C)(C)[C@@H](C(=O)N[C@H]3c4ccccc4C[C@H]3OCC#CC#CCO[C@@H]3Cc4ccccc4[C@@H]3NC(=O)[C@H]3N4C(=O)[C@@H](NC(=O)[C@H](C)NC)CCS[C@H]4CC3(C)C)N2C1=O`, the growth in assay [1] is 101%; in assay [2], 100%; in [3], -42.8% (active); in assay [4], -51.2% (active); in [5], 2.22% (active); in assay [6] it was 124%. Also, the growth in [7] is 86.8%; in assay [8], -43.6% (active); in [9], 101%; in [10], 103%.
